Each sequence was assayed against ZNF219 (assay: pooled miR-30 sensor sort-seq; sequence = guide strand). Conditions: shRNA.
TCCAACTCCAGCAACAGGCGTG gave a sensor-assay potency score (higher = more potent) of -0.967.
TGTAGGTGATACTTGAGCGAGC gave a sensor-assay potency score (higher = more potent) of -0.911.
Sequence TGGAGTATCGCTGCAGATCCAG has a sensor-assay potency score (higher = more potent) of -1.26.
In the case of TAGAGTTGAAGCGGAAGCGCTT, the sensor-assay potency score (higher = more potent) is reported as -0.695.
TAGTAGCGCGCGCTCTTCCAAC showed a sensor-assay potency score (higher = more potent) of -1.67.
In the case of TTGAGGTGATGTGCTGAGCGGA, the sensor-assay potency score (higher = more potent) is reported as -0.983.
With TACTTGAGCGAGCCGGACTGGG the sensor-assay potency score (higher = more potent) was -1.26.
TCGCAGATGCACTTTGAGGTGA gave a sensor-assay potency score (higher = more potent) of -0.383.
Work on TTGCCTTTGCAGTAGGGGCAAC yielded a sensor-assay potency score (higher = more potent) of -1.2.

The sequences below were run against ZNF233 in the same assay as above. Conditions: shRNA.
Work on ATGTACACAACTTCTCTCCTGG yielded a sensor-assay potency score (higher = more potent) of -0.0529.
Work on TTAATTTACTTGTAAATTGTTC yielded a sensor-assay potency score (higher = more potent) of -0.905.
For TTTGCTGACACCTACTCTGATA, the sensor-assay potency score (higher = more potent) was -0.77.
TTCTTGTGTCCTGAACACCCAT showed a sensor-assay potency score (higher = more potent) of -0.736.
In the case of TTAATCTTACTTCTTGAAGGGT, the sensor-assay potency score (higher = more potent) is reported as -0.195.
TATCTCATTTTGATTCTTGTGT showed a sensor-assay potency score (higher = more potent) of 0.251.
In the case of TTTAGCAACTTGGACCTCTTGC, the sensor-assay potency score (higher = more potent) is reported as 0.0723.
For TAATCTTACTTCTTGAAGGGTA, the sensor-assay potency score (higher = more potent) was 0.461.
With TTTACTTGTAAATTGTTCCCAT the sensor-assay potency score (higher = more potent) was 0.845.
TATTAGGTCTTGATTACTGGTT showed a sensor-assay potency score (higher = more potent) of -0.618.
In the case of TCTTGTGTCCTGAACACCCATC, the sensor-assay potency score (higher = more potent) is reported as -0.866.
TATCCTGTCACTTACTTCCCAT was tested, and the sensor-assay potency score (higher = more potent) was -0.636.

Each sequence was assayed against ZNF24 in the same assay as above. Conditions: shRNA.
In the case of TCTTCTACTAGTACTTCCCGTT, the sensor-assay potency score (higher = more potent) is reported as 0.168.
Sequence AAAAATTTGAGGAACACCCATA has a sensor-assay potency score (higher = more potent) of -0.922.
TTTGTGTGCGTCTCTGGCCTGA gave a sensor-assay potency score (higher = more potent) of -0.444.
For TGGATGATGATCTCGAACCCAA, the sensor-assay potency score (higher = more potent) was -0.874.
TAGTGCTCCATTTTCAGTCCTA was tested, and the sensor-assay potency score (higher = more potent) was 0.194.
For TTGAGGAACACCCATACTGAGA, the sensor-assay potency score (higher = more potent) was -1.26.
With TTTCTCTTTCTTTCAAACCTGC the sensor-assay potency score (higher = more potent) was 0.00433.
With TAATGCTGAAGGAAGCTCCTGC the sensor-assay potency score (higher = more potent) was 0.616.
Sequence TAAAAATTTGAGGAACACCCAT has a sensor-assay potency score (higher = more potent) of -0.488.
Sequence TTCACTCTCCAAATCCTCCAGC has a sensor-assay potency score (higher = more potent) of -0.297.
With TTCTGCATTGTGTCTTCTCTGA the sensor-assay potency score (higher = more potent) was 0.000948.
TAAGTATTGAATCTTCTTCCAC showed a sensor-assay potency score (higher = more potent) of -0.673.

These sequences were tested against ZNF250 in the same assay as above. Conditions: shRNA.
TACACTGCACACATAGGGCTTC was tested, and the sensor-assay potency score (higher = more potent) was -0.55.
In the case of TGTATGTATCTTGTGATGCTGA, the sensor-assay potency score (higher = more potent) is reported as -0.256.
For TGTATTTTGACTCTCTCCCTTG, the sensor-assay potency score (higher = more potent) was -0.459.
With TTAACAGAGACTTCTCTTGGGC the sensor-assay potency score (higher = more potent) was -0.0398.
Work on TAAGACCTGAACTTCACGGTGG yielded a sensor-assay potency score (higher = more potent) of 0.671.
TTGTCTGAGTAGTCACTCCACA showed a sensor-assay potency score (higher = more potent) of -0.51.
With TGTCTTGTTGTGTACAGGCTGT the sensor-assay potency score (higher = more potent) was -0.552.
Note: reference of the scale not given here.
